These results are taken from PubChem BioAssay (NCATS).

The structures appear in SMILES notation. “And” between values parts separate entries of the source, which are not always exact repeats. Equal entries are not always repeated. Inconclusive results are not listed. A call without a number means that no potency is given here. The source made the active and inactive calls. Calls follow the shape of the dose curve; as a rule, active = well fitted curve in the direction sought with a large enough effect; inconclusive = small, poorly fitted or top-dose-only effect, or another doubt; inactive = no such curve, though single readings can be large; an effect the other way counts as inactive or inconclusive. Numbered stars: 1 amine (or outer) side, 2 acyl side, 3 side chain; on linkers, the order of the positions; unused ones are H or OH. Bridge positions count the residues as written; N and C are the ends. Square brackets hold non-standard residues; d marks the D form. Peptide text beside a SMILES is read from it. I, II: the chains in the order shown. Actinocin(9to1) = Cc1c2oc3c(C)ccc(C(=O)[*:1])c3nc-2c(C(=O)[*:2])c(N)c1=O; NMeV = CN[C@H](C(=O)O)C(C)C; Sar = CNCC(=O)O

The nature of one assay: Confirmatory screen NINDS Rhodamine qHTS for Zika virus inhibitors (AID 1347161). Also: nearly all actives have a fitted effect of over 60% in size. Also: potency is read from the fitted curve at half-maximal effect. The following applies: purified enzyme assay, Rhodamine110 substrate fluorescence, 15 min; series mostly up to 114 µM. An outline of the steps:
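Kinetic fluorescence (Ex 480 nm, Em 540 nm) over 15 min with 1.5 microM Rhodamine110 peptide and 25 nM linked protease.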
(In general: Quantitative high-throughput screening tests each substance at several concentrations.)
With `Cc1c2oc3c(C)ccc(C(=O)N[C@@H]4C(=O)N[C@H](C(C)C)C(=O)N5CCC[C@H]5C(=O)N(C)CC(=O)N(C)[C@@H](C(C)C)C(=O)O[C@@H]4C)c3nc-2c(C(=O)N[C@@H]2C(=O)N[C@H](C(C)C)C(=O)N3CCC[C@H]3C(=O)N(C)CC(=O)N(C)[C@@H](C(C)C)C(=O)O[C@@H]2C)c(N)c1=O` (I: T[dV]P[Sar][NMeV] / II: T[dV]P[Sar][NMeV]; ester I:1-I:C, II:1-II:C; linker I:N-II:N via Actinocin(9to1)), the Potency entry was “inactive”.

With `CC(C)C[C@H]1C(=O)N2CCC[C@H]2[C@]2(O)O[C@](NC(=O)[C@@H]3C=C4c5cccc6[nH]c(Br)c(c56)C[C@H]4N(C)C3)(C(C)C)C(=O)N12`, the Potency entry was “inactive”.

Take `Nc1nc2ncc(CNc3ccc(C(=O)N[C@@H](CCC(=O)O)C(=O)O)cc3)nc2c(=O)[nH]1`: the Potency was 55.3 µM (active).

Regarding `O=C(Nc1ccc(Oc2ccc(Cl)cc2)c(Cl)c1)c1cc(I)cc(I)c1O`, the Potency is 20 µM (active) and 3.93 µM (active).

Another assay is described as follows: Vero cells viability qHTS for Zika virus inhibitors (AID 1347167). As to conditions: cytotoxicity counter-screen (Zika); series mostly up to 45.9 µM. An outline of the steps: (§1)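 Luminescent ATP readout (CellTiter Glo) after 30 min at 37 degrees C gives viability; cells in DMEM + 4% FBS were treated 24 to 48 hours with compound, following overnight attachment.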
Consider `Cc1c2oc3c(C)ccc(C(=O)N[C@@H]4C(=O)N[C@H](C(C)C)C(=O)N5CCC[C@H]5C(=O)N(C)CC(=O)N(C)[C@@H](C(C)C)C(=O)O[C@@H]4C)c3nc-2c(C(=O)N[C@@H]2C(=O)N[C@H](C(C)C)C(=O)N3CCC[C@H]3C(=O)N(C)CC(=O)N(C)[C@@H](C(C)C)C(=O)O[C@@H]2C)c(N)c1=O` (I: T[dV]P[Sar][NMeV] / II: T[dV]P[Sar][NMeV]; ester I:1-I:C, II:1-II:C; linker I:N-II:N via Actinocin(9to1)), for which the Potency result is “inactive”.

For the compound `CC(C)C[C@H]1C(=O)N2CCC[C@H]2[C@]2(O)O[C@](NC(=O)[C@@H]3C=C4c5cccc6[nH]c(Br)c(c56)C[C@H]4N(C)C3)(C(C)C)C(=O)N12`, the Potency result is “inactive”.

`Nc1nc2ncc(CNc3ccc(C(=O)N[C@@H](CCC(=O)O)C(=O)O)cc3)nc2c(=O)[nH]1`: the Potency entry is “inactive”.

Another assay is described as follows: HepG2 cells viability qHTS for Zika virus inhibitors (AID 1347168). The following applies: Zika counter-screen; series mostly up to 45.9 µM. The gist of the method: as §1
For the compound `Cc1c2oc3c(C)ccc(C(=O)N[C@@H]4C(=O)N[C@H](C(C)C)C(=O)N5CCC[C@H]5C(=O)N(C)CC(=O)N(C)[C@@H](C(C)C)C(=O)O[C@@H]4C)c3nc-2c(C(=O)N[C@@H]2C(=O)N[C@H](C(C)C)C(=O)N3CCC[C@H]3C(=O)N(C)CC(=O)N(C)[C@@H](C(C)C)C(=O)O[C@@H]2C)c(N)c1=O` (I: T[dV]P[Sar][NMeV] / II: T[dV]P[Sar][NMeV]; ester I:1-I:C, II:1-II:C; linker I:N-II:N via Actinocin(9to1)), the Potency result was “inactive”.

Take `CC(C)C[C@H]1C(=O)N2CCC[C@H]2[C@]2(O)O[C@](NC(=O)[C@@H]3C=C4c5cccc6[nH]c(Br)c(c56)C[C@H]4N(C)C3)(C(C)C)C(=O)N12`: the Potency entry was “inactive”.

With `Nc1nc2ncc(CNc3ccc(C(=O)N[C@@H](CCC(=O)O)C(=O)O)cc3)nc2c(=O)[nH]1`, the Potency result was “inactive”.

`O=C(Nc1ccc(Oc2ccc(Cl)cc2)c(Cl)c1)c1cc(I)cc(I)c1O`: the Potency entry was “inactive”.

The next assay can be described thus: Tertiary RLuc qRT-PCR qHTS assay for Zika virus inhibitors (AID 1347169). Also: nearly all actives have a fitted effect of over 55% in size. Also: potency is read from the fitted curve at half-maximal effect. The following applies: infected Vero cells, reporter luminescence, 48-72 h; series mostly up to 5.25 µM. The text has this: Avindra Nath, Ph.D., National Institute of Neurological Disorders and Stroke (NINDS), Bethesda, MD
Radhakrishnan Padmanabhan, Ph.D., Georgetown University (GU), Washington D.C.
Zika Virus causes congenital defects, including microcephaly and is associated with Guillain-Barre syndrome, eningoencephalitis and myelitis in infected adult. […] Using a target-based approach, we hope to establish a screening paradigm to uncover novel, cell-active NS2B-NS3 protease (Zika Virus) specific inhibitors from NCATS' collection of small molecules using qHTS.
Four assay panel was created to identify potential Zika Virus inhibitors. Namely, (1) GU unlinked NS2B-NS3 AMC tagged protease qHTS, (2) GU unlinked NS2B-NS3 Rhodamine tagged protease qHTS, (3) NINDS linked NS2B-NS3 AMC tagged protease qHTS, (4) NINDS linked NS2B-NS3 Rhodamine tagged protease qHTS. Identified inhibitors were re-acquired and tested against secondary confirmatory, orthogonal, and counterscreens to exclude nonspecific inhibition.
Early Translation Branch (ETB)
National Center for Advancing Translational Sciences (NCATS), Rockville, MD
National Institute of Health (NIH), Bethesda, Maryland
1536-well recombinant virus ZIKV-RLuc (Cambodian) Assay:
For a follow-up assay, we adapted a high throughput orthogonal assay in 1536-well plate format to use the recombinant virus ZIKV-RLuc, in Vero cells. Briefly, three microL of Vero cells derived from a green monkey cell line, were dispensed Multidrop Dispenser into a solid bottom white 1,536-well plate at a concentration of 1,000 cells per well. The plate was incubated overnight in a CO2 incubator at 37 degrees C. Compounds were delivered as a 23 nL DMSO solution by Kalypsys pintool transfer. Following compound transfer, 2 microL of ZIKV-RLuc was added at an MOI of 1-2 and incubated in a CO2 incubator for 48-72 hrs at 37 degrees C. After sufficient incubation of infected cells in test plates, live cell Renilla luciferase substrate (Promega) was added. The luminescence signal was measured after 1-1.5 hrs exposure to substrate in ViewLux reader.
Background: Quantitative PCR measures a nucleic acid by following its amplification.
In the case of `Cc1c2oc3c(C)ccc(C(=O)N[C@@H]4C(=O)N[C@H](C(C)C)C(=O)N5CCC[C@H]5C(=O)N(C)CC(=O)N(C)[C@@H](C(C)C)C(=O)O[C@@H]4C)c3nc-2c(C(=O)N[C@@H]2C(=O)N[C@H](C(C)C)C(=O)N3CCC[C@H]3C(=O)N(C)CC(=O)N(C)[C@@H](C(C)C)C(=O)O[C@@H]2C)c(N)c1=O` (I: T[dV]P[Sar][NMeV] / II: T[dV]P[Sar][NMeV]; ester I:1-I:C, II:1-II:C; linker I:N-II:N via Actinocin(9to1)), the Potency is 0.165 µM (active).

For the compound `Nc1nc2ncc(CNc3ccc(C(=O)N[C@@H](CCC(=O)O)C(=O)O)cc3)nc2c(=O)[nH]1`, the Potency result is “inactive”.

As for `O=C(Nc1ccc(Oc2ccc(Cl)cc2)c(Cl)c1)c1cc(I)cc(I)c1O`, the Potency was 26.2 µM (active).
